Compounds without any hit were thinned out: in the full panel of roughly 83,000, 20% have a hit.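 Compound tested at a single concentration for 48 hours in 96-well plates; a percent growth value below 10 was scored as active.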 Values without a mark were called inactive. The source made the active and inactive calls.

What all share (assay): NCI-60 one-dose screen, 48 h (100 = growth as untreated, 0 = no growth, -100 = all killed)
Experiment [1] relates to K-562 leukemia. As to conditions: 10 µM unless noted.
Experiment [2] concerns U251 CNS. As to conditions: 10 µM unless noted.
Experiment [3] has as its system LOX IMVI melanoma. As to conditions: 10 µM unless noted.
Experiment [4] deals with TK-10 renal. The conditions noted are these: 10 µM unless noted.
Experiment [5] concerns MOLT-4 leukemia. The conditions noted are these: 10 µM.
Experiment [6] concerns SR leukemia. As to conditions: 10 µM.
For experiment [7], the system named is SK-OV-3 ovarian. As to conditions: 10 µM unless noted.
Experiment [8] deals with IGROV1 ovarian. The conditions noted are these: 10 µM.
Experiment [9] deals with HS 578T breast. The conditions noted are these: 10 µM unless noted.
The test system of experiment [10] is BT-549 breast. The conditions noted are these: 10 µM.
The subject of experiment [11] is NCI-H522 lung. As to conditions: 10 µM unless noted.
Experiment [12] has as its system COLO 205 colon. The conditions noted are these: 10 µM.
In experiment [13] the test system is CAKI-1 renal. The conditions noted are these: 10 µM unless noted.
Experiment [14] concerns CCRF-CEM leukemia. The conditions noted are these: 10 µM unless noted.
The test system of experiment [15] is SW-620 colon. The conditions noted are these: 10 µM unless noted.
The subject of experiment [16] is HCT-116 colon. The conditions noted are these: 10 µM unless noted.
In experiment [17] the test system is HOP-92 NSCLC. As to conditions: 10 µM unless noted.
Experiment [18] has as its system EKVX NSCLC. The conditions noted are these: 10 µM unless noted.
Experiment [19] concerns NCI-H322M lung. The conditions noted are these: 10 µM unless noted.

On to `O=C(O)C1[O][Sb][O]C1C(=O)O` (centres undefined), for which the growth in experiment [1] is 89.1%; in [2] it was 102%; in [3], -57.9% (active); in experiment [4], 101%; in experiment [5], 94.6%; in experiment [6] it was 70%. Moreover, the growth is 102% in [7], 81.8% in experiment [8], 101% in experiment [9] and 84.6% in [10].

With `C[C@]12CC[C@@H]3C4=C(CC[C@H]3[C@@H]1CC[C@@H]2O)CC(=O)CC4`, the growth in experiment [11] was 90.8%; in experiment [12], 117%; in experiment [1] it was 96.9%; in [2], 96.8%; in [4], 113%; in [13], 92%. The growth was 96.3% in [14]; 89% in experiment [5]; 97.5% in experiment [6]; 114% in experiment [7]; 121% in experiment [8]; 5.03% (active) in [9]. In experiment [10], the growth was 122%.

With `CNC(C)Cc1ccccc1` (centres undefined) (tested in a mixture with another compound), the growth is 82.4% in experiment [11]; 102% in [12]; 88.9% in experiment [1]; 98.7% in experiment [3]; 102% in experiment [13]; 105% in [14]. The growth in experiment [5] was 90.6%; in [6] it was 108%; in [7], 92.8%; in [8], 101%; in experiment [9], 106%; in experiment [15], 102%. In addition, the growth in experiment [16] is 100%.

Turning to `CC1(C)N=C(N)N=C(N)N1c1ccc(OCCCCNC(=O)Nc2cccc(S(=O)(=O)F)c2)c(Cl)c1`, the growth was 50.4% in [12]; 17.7% in experiment [1]; 15.6% in experiment [2]; 13.7% in experiment [3]; 62% in experiment [4]; 96.6% in experiment [13]. The growth in experiment [14] is 23.6%; in experiment [5] it was 37.6%; in experiment [6], 45.8%; in experiment [8] it was 37.9%; in [15], 27.1%; in experiment [16] it was 16.4%.

Turning to `O=C(CCCN1CCC2(CC1)C(=O)NCN2c1ccc(F)cc1)c1ccc(F)cc1`, the growth was 102% in [17]; 87.5% in experiment [11]; 124% in experiment [12]; 113% in experiment [1]; 102% in experiment [2]; 106% in experiment [3]. Moreover, the growth in experiment [18] is 135%; in experiment [4], 102%; in experiment [13] it was 121%; in [14], 96.9%; in experiment [5] it was 103%; in experiment [6], 99.2%. The growth was 98.4% in experiment [7]; 71.9% in [8]; 133% in experiment [9]; 97.3% in experiment [10]; 88.6% in [16].

In the case of `C[C@]12CC[C@H](OC3OC(O)C(O)C(O)C3O)C=C1CCC1C2CC[C@]2(C)[C@@H](c3ccc(=O)oc3)CC[C@]12O` (some centres undefined), the growth was -61.4% (active) in experiment [11]; -85.1% (active) in [12]; -35.3% (active) in experiment [1]; 104% in [2]; -84.4% (active) in [3]; -86.6% (active) in experiment [18]. In addition, the growth is -80.6% (active) in experiment [4]; -62.6% (active) in experiment [13]; -33.8% (active) in experiment [14]; -39.3% (active) in experiment [5]; -42.7% (active) in experiment [6]; -93.7% (active) in experiment [7]. Further, the growth was -12.1% (active) in experiment [8], 9.56% (active) in experiment [9], -90.5% (active) in experiment [15] and -95.3% (active) in experiment [16].

`O=S(=O)(Cl)c1ccccc1` (tested in a mixture with another compound): the growth is 89.1% in experiment [11]; 105% in experiment [12]; 93.7% in [2]; 98.8% in experiment [3]; 105% in [4]; 109% in [13]. Also, the growth in experiment [14] was 114%; in experiment [5] it was 93%; in experiment [6] it was 104%; in experiment [8], 109%; in experiment [9], 102%; in experiment [10] it was 99.5%. The growth in [15] is 96.9%; in [16] it was 99.4%.

Consider `O=C(CCc1ccco1)NC1CCN(CC2(c3ccc(Cl)cc3)CCC2)CC1`, for which the growth in experiment [19] was 34.7%; in experiment [17], -21.9% (active); in experiment [11], -22.2% (active); in experiment [1] it was 3.19% (active); in [2] it was 7.34% (active); in experiment [4], -0.211% (active). In addition, the growth in experiment [13] was 5.62% (active); in experiment [14], 6.1% (active); in experiment [6] it was -24.6% (active); in experiment [8], 30.1%; in experiment [9], 28.7%; in [10], 12.4%. Besides, the growth in [15] is 14.7%; in experiment [16], 7.86% (active).
